Data from PubChem BioAssay (EPA / NIEHS).
Where “and” joins values, the source holds several entries; their conditions need not be identical. Equal values may be shown once. Results filed as inconclusive are left out. A structure can be active in one record and inactive in another. Calls of active or inactive are those of the source. The calls were made as follows, unless noted: active = hit-call score of the fitted dose curve at least 0.9, where 1 is the maximum; inactive = score below 0.9.

Experiments:
[1] = CCTE_Deisenroth_AIME_384WELL_CTox_Inactive: Cytotoxicity Assessment (CTOX) in CCTE's 384-well Estrogen Receptor Transactivation Assay without AIME metabolic competence (metabolism negative), Deisenroth Lab (AID 2284039; active = hit-call score of the fitted dose curve at least 0.9, where 1 is the maximum;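 also: cell viability via live-cell protease substrate cleaved to fluorescent probe; cells exposed 24 h to medium preincubated 2 h with alginate-water beads without S9; loss of fluorescence signal means loss of viability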)
Summary of the method: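 Fluorescent protease-substrate viability readout after 24 h exposure of VM7Luc4E2 cells to conditioned medium. Chemicals (0.002–200 uM) first sat 2 h over alginate-water beads, no S9. Data fitted bidirectionally, loss of signal meaning viability loss.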

[2] = CCTE_Shafer_MEA_dev_active_electrodes_number: CCTE's Neural Network Formation Assay for Number of Active Electrodes, Shafer Lab (AID 2284040; active = hit-call score of the fitted dose curve at least 0.9, where 1 is the maximum;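 as to AC50: potency for loss of active electrodes versus DMSO so lower counts are hits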)
Summary of the method: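 Rat cortical primary cultures, 1.5 x 10^5 cells/well, PEI-coated MEA, laminin drop. Continuous exposure DIV 0–12; full media/compound change DIV 5, 9. Readout: electrodes with mean firing ≥5 spikes/min; AUC across days; loss vs DMSO.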

[3] = CCTE_Shafer_MEA_dev_per_burst_interspike_interval: CCTE's Neural Network Formation Assay for Burst Interspike Interval, Shafer Lab (AID 2284044);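 also: mean spike spacing inside bursts as AUC over recordings on days 5 7 9 12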;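 as to AC50: potency for a decrease of within-burst interspike interval below DMSO level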
Summary of the method: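 Developmental network-formation MEA in primary rat cortical cultures with exposure spanning days 0–12. Within-burst ISI is averaged per well and integrated across recording days by area under the curve, with DMSO as negative control baseline.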

[4] = CCTE_Shafer_MEA_dev_burst_duration_mean: CCTE's Neural Network Formation Assay for Mean Burst Duration, Shafer Lab (AID 2284045);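 as to AC50: curve fitted for loss meaning shorter burst duration than DMSO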
Summary of the method: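 Primary rat cortical neurons on 48-well 16-electrode MEA plates, exposed from day 0 with renewal at DIV 5 and 9; spontaneous activity recorded on days 5, 7, 9, 12. Well-mean burst duration across bursting electrodes, collapsed as trapezoidal AUC; DMSO baseline.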

[5] = CCTE_Shafer_MEA_dev_interburst_interval_mean: CCTE's Neural Network Formation Assay for Mean Interburst Interval, Shafer Lab (AID 2284046);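 also: well-mean interburst interval of bursting electrodes as AUC over four recording days; curve fitted for decrease in interburst interval relative to DMSO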
Summary of the method: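 Primary rat cortical neurons on PEI-coated 48-well MEA plates (laminin added with cells at plating) (16 electrodes/well), exposed from plating day 0 with renewal at DIV 5 and 9. Mean inter-burst interval averaged over bursting electrodes, AUC across days 5, 7, 9, 12; DMSO baseline.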

[6] = CCTE_Shafer_MEA_dev_inter_network_spike_interval_mean: CCTE's Neural Network Formation Assay for Mean Inter-network Spike Interval, Shafer Lab (AID 2284047);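 as to AC50: potency for a decrease in mean inter-network spike interval below DMSO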
Summary of the method: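 Mean time between consecutive network-spike peaks, recorded extracellularly (adaptive spike detection) on DIV 5, 7, 9 and 12, summarized as trapezoidal AUC. Rat cortical cultures on MEAs dosed continuously days 0–12, re-dosed at feeds; loss-of-signal fit relative to DMSO.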

[7] = CCTE_Shafer_MEA_dev_network_spike_number: CCTE's Neural Network Formation Assay for Number of Network Spikes, Shafer Lab (AID 2284048);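 also: synchronized bursts across electrodes counted on days 5 7 9 12 and integrated as AUC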;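 as to AC50: fit as a loss of signal meaning fewer network spikes than DMSO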
Summary of the method: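 Primary rat cortical neurons on PEI/laminin 48-well MEA plates, dosed from plating day 0 for 12 days, renewed at DIV 5 and 9. Network spike counts recorded DIV 5, 7, 9, 12, collapsed as trapezoidal AUC; DMSO baseline.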

[8] = CCTE_Shafer_MEA_dev_spike_duration_mean: CCTE's Neural Network Formation Assay for Mean Spike Duration, Shafer Lab (AID 2284051);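 also: mean network spike duration pooled as area under curve over DIV 5 to 12 recordings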;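 as to AC50: potency for a decrease in mean network spike duration versus DMSO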
Summary of the method: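 Spontaneous activity was recorded on days 5, 7, 9 and 12 from rat cortical cultures grown on microelectrode arrays and dosed continuously from day 0, with media and compound renewed after the DIV 5 and 9 recordings. Network-spike duration was collapsed by area under the curve.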

[9] = CCTE_Shafer_MEA_dev_network_spike_duration_std: CCTE's Neural Network Formation Assay for Standard Deviation of Network Spike Duration, Shafer Lab (AID 2284052);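 also: hits are decreases in network spike duration SD versus DMSO vehicle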
Summary of the method: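 Network spike duration variability was collapsed across recordings on days 5, 7, 9 and 12 by trapezoidal area-under-curve and fitted downward against DMSO. Cultures were rat cortical neurons on PEI-coated MEA plates, dosed continuously from plating, refed with compound DIV 5/9.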

[10] = CCTE_Shafer_MEA_dev_per_network_spike_spike_number_mean: CCTE's Neural Network Formation Assay for Mean Number of Spikes in a Network Spike, Shafer Lab (AID 2284053);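 as to AC50: fitted as decrease in spikes per network spike relative to DMSO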
Summary of the method: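 Mean spike count within each network spike, taken in a 0.05 s window at its peak, was recorded on days 5, 7, 9 and 12 and integrated as trapezoidal area under the curve. Rat cortical cultures on MEA plates received continuous compound from day 0, refreshed at medium changes on DIV 5 and 9.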

[11] = CCTE_Shafer_MEA_dev_per_network_spike_spike_percent: CCTE's Neural Network Formation Assay for Percent of Spikes in a Network Spike, Shafer Lab (AID 2284054)
Summary of the method: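 Rat primary cortical neurons were grown on 48-well MEA plates (16 electrodes/well), exposed from plating day 0 through day 12, with treatment renewed on DIV 5 and 9. Percent of spikes within 0.05 s network-spike peaks was measured, summarised as AUC across days 5, 7, 9, 12.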

[12] = CCTE_Shafer_MEA_acute_AB: CCTE's Alamar Blue Assay for Cytotoxicity in the Neural Acute Assay, Shafer Lab (AID 2284069; active = hit-call score of the fitted dose curve at least 0.9, where 1 is the maximum;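 also: active compounds lower the viability signal compared with DMSO wells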)
Summary of the method: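 Resazurin reduction (CellTiter Blue, 1:6 in fresh medium) read at ex 544/em 590 nm marks viability loss relative to DMSO. Cells: primary rat cortical neuron networks on microelectrode arrays, treated after baseline recording at 13 or 15 days in vitro.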

[13] = CCTE_Shafer_MEA_dev_AB: CCTE's Alamar Blue Assay for Cytotoxicity in the Neural Network Formation Assay, Shafer Lab (AID 2284083; active = hit-call score of the fitted dose curve at least 0.9, where 1 is the maximum;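 also: resazurin reduction fluorescence as viability of cultured neurons; twelve days of exposure from plating with re-dosing on DIV 5 and 9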)
Summary of the method: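 Resazurin fluorescence, relative to DMSO, gauges viability after twelve days of exposure that began at plating of rat cortical neurons (1.5 x 10^5 cells/well, 48-well MEA); treatment renewed with full medium exchange on DIV 5 and 9.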

[14] = CCTE_Shafer_MEA_acute_LDH: CCTE's Lactate Dehydrogenase Assay for Cytotoxicity in the Neural Acute Assay, Shafer Lab (AID 2284086; active = hit-call score of the fitted dose curve at least 0.9, where 1 is the maximum;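 also: active means LDH release rises above DMSO vehicle level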)
Summary of the method: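 Released lactate dehydrogenase, read at 490 nm, indicated cytotoxicity after acute 40-min compound treatment of rat cortical neuron networks grown on 48-well MEA plates.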

[15] = UKN5_HCS_SBAD2_cell_viability: Viability Assessment in the University of Konstanz (UKN) Leist Lab Neurite Outgrowth Assay in human iPSC-derived immature Dorsal Root Ganglia Neurons (UKN5) (AID 2284056)
Summary of the method: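 iPSC-derived immature peripheral neurons (SBAD2) seeded on Matrigel with CHIR99021, SU5402 and DAPT, dosed 1 h later for 24 h. Viability from Hoechst H-33342 and calcein-AM live staining, high-content imaging; bidirectional fit versus DMSO.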

[16] = UKN5_HCS_SBAD2_neurite_outgrowth: University of Konstanz (UKN) Leist Lab Neurite Outgrowth Assay in human iPSC-derived immature Dorsal Root Ganglia Neurons (UKN5) (AID 2284070); settings: actives raise or lower the signal
Summary of the method: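 SBAD2 neurons, 24 h compound treatment, calcein-AM neurite area via HCS imaging; DMSO baseline, gain or loss of signal.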

[17] = molecular target: Estrogen receptor (Homo sapiens) (UniProt P03372); experiment: CCTE_Deisenroth_AIME_384WELL_LUC_Shift: CCTE's 384-well Estrogen Receptor Transactivation Assay with AIME metabolic competence data shift (ERTA luciferase; difference in metabolism positive and negative), Deisenroth Lab (AID 2284041);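 also: shift is response with S9 minus without S9 so positive means metabolism raised ER signal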
Summary of the method: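 Chemicals (0.002–200 uM, 10 points) pre-incubated 2 h with alginate-encapsulated induced male Sprague Dawley rat liver S9 or S9-free, then medium applied 24 h to VM7Luc4E2 cells; luciferase. Endpoint is per-concentration difference, S9-positive minus negative.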

[18] = tested on: DIO2 (gene 1734); experiment: CCTE_GLTED_hDIO2: CCTE's human Deiodinase 2 (DIO2) Inhibition Assay, Great Lakes Toxicology and Ecology Division (GLTED) Lab (AID 2284050; active = hit-call score of the fitted dose curve at least 0.9, where 1 is the maximum)
Summary of the method: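 In this cell-free test, chemicals are exposed to human deiodinase type 2 for 3 hours. Released iodide is determined spectrophotometrically via the Sandell-Kolthoff method, and signal loss relative to DMSO is fitted.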

[19] = tested on: DIO3 (gene 1735); experiment: CCTE_GLTED_hDIO3: CCTE's human Deiodinase 3 (DIO3) Inhibition Assay, Great Lakes Toxicology and Ecology Division (GLTED) Lab (AID 2284055; active = hit-call score of the fitted dose curve at least 0.9, where 1 is the maximum;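 also: potency is for inhibition seen as loss of released iodide signal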)
Summary of the method: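 Enzyme activity is tracked as iodide release from substrate by recombinant human DIO3 over 3 h with chemical present. A second Sandell-Kolthoff step converts iodide to an absorbance signal, fitted relative to DMSO.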

[20] = molecular target: Estrogen receptor (Homo sapiens) (UniProt P03372); experiment: CCTE_Deisenroth_AIME_384WELL_LUC_Inactive: CCTE's 384-well Estrogen Receptor Transactivation Assay without AIME metabolic competence (ERTA luciferase; metabolism negative), Deisenroth Lab (AID 2284038; active = hit-call score of the fitted dose curve at least 0.9, where 1 is the maximum;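 also: VM7Luc4E2 breast cells given medium preincubated 2 h with S9-free microspheres; hits raise estrogen receptor luciferase signal so potencies reflect agonists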)
Summary of the method: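 Chemicals (10-point series, 0.002 - 200 uM) were incubated 2 hours with alginate-water microsphere lids lacking S9, then the conditioned medium was transferred to VM7Luc4E2 breast cells for 24 hour. Luciferase induction was read by bioluminescence, fitted upward relative to 17beta-estradiol.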

Measured: AC50

Estrogen receptor (Homo sapiens), sequence (P03372 whole entry, looked up): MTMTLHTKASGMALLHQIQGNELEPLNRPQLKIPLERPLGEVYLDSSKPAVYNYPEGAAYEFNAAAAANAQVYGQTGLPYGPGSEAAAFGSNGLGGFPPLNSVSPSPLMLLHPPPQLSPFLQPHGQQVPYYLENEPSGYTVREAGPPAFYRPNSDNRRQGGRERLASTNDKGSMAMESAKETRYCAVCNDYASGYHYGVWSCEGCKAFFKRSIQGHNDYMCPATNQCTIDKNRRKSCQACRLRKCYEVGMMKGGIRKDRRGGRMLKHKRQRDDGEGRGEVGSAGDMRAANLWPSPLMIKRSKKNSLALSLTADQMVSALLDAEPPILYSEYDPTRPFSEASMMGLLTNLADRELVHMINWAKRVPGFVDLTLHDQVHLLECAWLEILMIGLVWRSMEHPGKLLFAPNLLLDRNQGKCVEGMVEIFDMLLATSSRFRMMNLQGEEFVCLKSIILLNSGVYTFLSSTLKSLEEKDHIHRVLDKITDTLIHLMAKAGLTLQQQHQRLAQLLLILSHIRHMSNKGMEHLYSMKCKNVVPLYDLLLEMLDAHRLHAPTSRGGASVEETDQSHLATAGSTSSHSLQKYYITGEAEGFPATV

CCOP(=O)(NC(C)C)Oc1ccc(SC)c(C)c1 (stereo not drawn)
inactive: [1] | [2] | [3] | [4] | [5] | [6] | [7] | [8] | [9] | [10] | [11] | [12] | [13] | [14]
active: [2] 33.4 µM | [4] 17.3 µM | [5] 31.5 µM | [7] 79.5 µM | [8] 21 µM | [9] 10.1 µM | [10] 61.4 µM | [11] 11.7 µM

CC(COc1ccc(Oc2ccccc2)cc1)Oc1ccccn1 (stereo not drawn)
inactive: [1] | [12]

CON=C(C(=O)OC)c1ccccc1CON=C(C)c1cccc(C(F)(F)F)c1
active: [2] 775 nM and 838 nM | [3] 1.53 µM and 2.32 µM | [4] 674 nM and 995 nM | [5] 1.32 µM and 798 nM | [6] 969 nM and 1.72 µM | [7] 632 nM and 884 nM | [8] 603 nM and 625 nM | [9] 642 nM and 886 nM | [10] 697 nM and 542 nM | [11] 981 nM and 686 nM | [13] 1.26 µM and 437 nM
inactive: [1] | [12] | [14]

COP(=O)(OC)C(O)C(Cl)(Cl)Cl (stereo not drawn)
inactive: [3] | [4] | [5] | [6] | [7] | [9] | [12] | [16]
active: [2] 11.6 µM | [3] 90.8 µM | [7] 2.98 µM | [8] 50 µM and 15 µM | [10] 50 µM and 15 µM | [11] 50 µM and 15 µM | [15] 9.96 µM | [13] 50 µM and 1.05 µM

O=C(O)c1cc(Oc2ccc(C(F)(F)F)cc2Cl)ccc1[N+](=O)[O-]
inactive: [1] | [14]

CC1=NNC(=O)N(/N=C/c2cccnc2)C1
active: [4] 24.8 µM
inactive: [1] | [3] | [5] | [6] | [7] | [8] | [9] | [10] | [11] | [12] | [13] | [14]

C#CC(C)(C)NC(=O)c1cc(Cl)cc(Cl)c1
inactive: [1]

O=[N+]([O-])c1cc(C(F)(F)F)c(Cl)c([N+](=O)[O-])c1Nc1ncc(C(F)(F)F)cc1Cl
inactive: [17] | [12] | [14]
active: [1] 142 µM | [2] 0.905 µM | [3] 0.783 µM | [4] 0.549 µM | [5] 0.885 µM | [6] 1.9 µM | [7] 0.425 µM | [18] 2.04 µM | [8] 0.734 µM | [9] 0.291 µM | [10] 0.771 µM | [11] 0.742 µM | [19] 2.04 µM | [13] 1.01 µM

CCCCOC(=O)[C@@H](C)Oc1ccc(Oc2ccc(C#N)cc2F)cc1
inactive: [20] | [17]

COc1ccc(C(=CC(=O)N2CCOCC2)c2ccc(Cl)cc2)cc1OC
inactive: [1]

CCOP(=O)(SC(C)CC)N1CCSC1=O (stereo not drawn)
inactive: [1] | [2] | [3] | [4] | [5] | [6] | [7] | [8] | [9] | [10] | [11]

CSc1nc(NC(C)C)nc(NC(C)C)n1
inactive: [1] | [17]

CCC(=NOC/C=C/Cl)C1=C(O)CC(C2CCOCC2)CC1=O (stereo not drawn)
inactive: [1]

CCCSP(=O)(OCC)Oc1ccc(Br)cc1Cl (stereo not drawn)
inactive: [1] | [2] | [3] | [4] | [5] | [6] | [7] | [8] | [9] | [10] | [11] | [13]

COP(=O)(OC)SCn1c(=O)oc2cc(Cl)cnc21
active: [1] 100 µM | [17] 71.1 µM
